The source made the active and inactive calls.
Legend:
[1] = tested on: PRMT1 (protein arginine N-methyltransferase 1); experiment: PRMT1 binders on small-molecule microarrays, primary screen, biochemical, small-molecule microarray, 635 nm fluorescence (AID 1088); conditions: small-molecule microarray binding, higher = more signal;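 further: binding of Prmt1 protein to compounds spotted on small-molecule microarray slides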
[2] = yeast growth modulation, basal conditions, primary screen, YJM789 clinical isolate, OD600, 24 h (AID 1089);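 further: growth of clinical yeast isolate S. cerevisiae YJM 789 seeded 1000 cells per well; test concentration not given here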; conditions: S. cerevisiae YJM789 growth, higher = more signal, called active from +8 up or from −8 down
[3] = fission yeast growth modulation, primary screen, strain 972, OD600, 24 h, no modulator (AID 1090);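 further: basal condition with compound alone and no growth modifier present; test concentration not given here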; conditions: S. pombe 972 growth, higher = more signal, called active from +8 up or from −8 down
[4] = S. cerevisiae growth modulation with rapamycin, primary screen, strain BY4716, OD600, 96 h (AID 1091); conditions: higher = more signal, called active from +8 up or from −8 down; further: test concentration not given here
[5] = target: Torsin-1A-interacting protein 2 (Homo sapiens) (UniProt Q8NFQ8); experiment: LULL1 binders on small-molecule microarray, primary screen, cell lysate, human LULL1 lysate, 635/667 nm fluorescence (AID 1092); conditions: hLULL1 lysate binding, 635 nm fluorescence, higher = more signal;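 further: probe is lysate of COS7 cells overexpressing human LULL1; score merges per-feature 667 nm fluorescence with signal-to-noise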
[6] = E. coli growth modulation, two-sided OD650, primary screen, E. coli filamentation project, strain DRC41, 24 h (AID 1093); conditions: OD650, 24 h, higher = more signal, called active from +8 up or from −8 down;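 further: MC1000 strain lacking acrAB efflux and sulA so SOS filamentation is blocked; test concentration not given here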
[7] = small-molecule microarray binders of probe aLefty2, primary screen, biochemical, biotinylated probe, 635/667 nm fluorescence (AID 1094); conditions: higher = more signal;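 further: score merges spot fluorescence near 667 nm with spot signal-to-noise ratio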
[8] = tested on: Noggin (protein binding on small-molecule microarray); experiment: Noggin binders on small-molecule microarray, primary screen, biochemical, 635/667 nm fluorescence (AID 1095); conditions: 635 nm fluorescence, higher = more signal;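 further: score merges 667 nm feature fluorescence with signal to noise over triplicate slides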
[9] = target: Neurogenic locus notch homolog protein 3 (Homo sapiens) (UniProt Q9UM47); experiment: NOTCH3 binders on small-molecule microarray, primary screen, biochemical, 635/667 nm fluorescence (AID 1096); conditions: NOTCH3 binding, 635 nm fluorescence, higher = more signal
[10] = small-molecule microarray binders of probe aEGFR, primary screen, biochemical, biotinylated probe, 635/667 nm fluorescence (AID 1097); conditions: higher = more signal;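 further: probe is a biotinylated anti-EGFR antibody binding compounds printed on slides; score combines fluorescence near 667 nm and signal to noise of each spot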

Chain of Neurogenic locus notch homolog protein 3 (Homo sapiens) (Q9UM47 whole entry, looked up): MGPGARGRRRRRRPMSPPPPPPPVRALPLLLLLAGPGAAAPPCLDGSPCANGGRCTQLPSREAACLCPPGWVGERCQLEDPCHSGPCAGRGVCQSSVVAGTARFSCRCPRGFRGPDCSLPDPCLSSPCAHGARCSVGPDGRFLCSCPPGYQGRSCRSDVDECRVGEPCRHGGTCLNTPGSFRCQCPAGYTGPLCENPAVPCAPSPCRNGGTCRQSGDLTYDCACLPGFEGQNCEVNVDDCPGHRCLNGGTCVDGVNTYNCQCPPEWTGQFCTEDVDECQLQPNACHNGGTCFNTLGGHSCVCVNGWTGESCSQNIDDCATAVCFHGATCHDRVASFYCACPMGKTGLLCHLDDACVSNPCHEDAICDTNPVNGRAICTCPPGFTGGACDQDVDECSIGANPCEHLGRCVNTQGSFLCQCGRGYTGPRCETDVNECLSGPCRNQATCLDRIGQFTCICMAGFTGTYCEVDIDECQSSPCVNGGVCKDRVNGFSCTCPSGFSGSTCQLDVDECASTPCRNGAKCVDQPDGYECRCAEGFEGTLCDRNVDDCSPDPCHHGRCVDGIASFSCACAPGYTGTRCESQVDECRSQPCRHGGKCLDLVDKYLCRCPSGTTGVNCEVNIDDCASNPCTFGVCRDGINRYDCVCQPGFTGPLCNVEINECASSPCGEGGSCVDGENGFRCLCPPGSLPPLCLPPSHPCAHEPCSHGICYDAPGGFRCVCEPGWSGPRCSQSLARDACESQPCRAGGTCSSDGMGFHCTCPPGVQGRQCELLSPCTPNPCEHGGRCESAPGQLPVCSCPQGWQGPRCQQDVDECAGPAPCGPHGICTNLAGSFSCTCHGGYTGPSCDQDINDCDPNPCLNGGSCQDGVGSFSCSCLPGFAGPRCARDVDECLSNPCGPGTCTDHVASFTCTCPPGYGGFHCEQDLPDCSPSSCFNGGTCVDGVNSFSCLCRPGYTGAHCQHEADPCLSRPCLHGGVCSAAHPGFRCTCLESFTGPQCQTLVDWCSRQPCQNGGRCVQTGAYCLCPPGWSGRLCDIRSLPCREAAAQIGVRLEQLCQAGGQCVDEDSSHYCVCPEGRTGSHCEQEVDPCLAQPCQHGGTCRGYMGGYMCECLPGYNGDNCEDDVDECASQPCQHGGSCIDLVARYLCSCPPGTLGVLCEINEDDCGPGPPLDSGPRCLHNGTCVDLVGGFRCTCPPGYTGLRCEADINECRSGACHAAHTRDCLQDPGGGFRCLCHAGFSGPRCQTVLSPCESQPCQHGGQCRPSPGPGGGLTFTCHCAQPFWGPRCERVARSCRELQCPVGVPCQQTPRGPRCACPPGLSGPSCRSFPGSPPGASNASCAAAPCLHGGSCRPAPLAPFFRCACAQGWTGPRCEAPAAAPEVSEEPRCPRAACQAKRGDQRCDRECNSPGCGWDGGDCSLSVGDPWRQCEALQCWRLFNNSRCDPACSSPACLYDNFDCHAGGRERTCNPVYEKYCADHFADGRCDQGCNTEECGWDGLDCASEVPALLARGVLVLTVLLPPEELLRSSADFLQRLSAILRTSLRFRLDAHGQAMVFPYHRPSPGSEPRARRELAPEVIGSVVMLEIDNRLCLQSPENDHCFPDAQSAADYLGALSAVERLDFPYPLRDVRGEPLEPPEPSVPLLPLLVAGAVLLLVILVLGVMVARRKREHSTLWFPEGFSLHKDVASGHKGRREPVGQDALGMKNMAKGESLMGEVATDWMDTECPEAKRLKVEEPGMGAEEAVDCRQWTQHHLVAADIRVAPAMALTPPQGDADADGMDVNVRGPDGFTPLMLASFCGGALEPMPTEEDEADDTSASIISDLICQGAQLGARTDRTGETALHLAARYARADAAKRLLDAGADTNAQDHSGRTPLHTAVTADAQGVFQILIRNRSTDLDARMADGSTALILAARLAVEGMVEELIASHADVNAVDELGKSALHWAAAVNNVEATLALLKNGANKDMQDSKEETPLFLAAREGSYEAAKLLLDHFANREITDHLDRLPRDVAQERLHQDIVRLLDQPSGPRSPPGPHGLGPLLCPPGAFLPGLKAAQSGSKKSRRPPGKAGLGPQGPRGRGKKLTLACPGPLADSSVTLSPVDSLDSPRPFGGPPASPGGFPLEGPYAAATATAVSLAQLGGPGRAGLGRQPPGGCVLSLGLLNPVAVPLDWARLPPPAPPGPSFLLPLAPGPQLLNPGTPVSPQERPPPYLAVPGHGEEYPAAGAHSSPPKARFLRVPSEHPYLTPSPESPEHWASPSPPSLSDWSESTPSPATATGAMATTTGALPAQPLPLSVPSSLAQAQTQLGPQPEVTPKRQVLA
Chain of Torsin-1A-interacting protein 2 (Homo sapiens) (Q8NFQ8 whole entry, looked up): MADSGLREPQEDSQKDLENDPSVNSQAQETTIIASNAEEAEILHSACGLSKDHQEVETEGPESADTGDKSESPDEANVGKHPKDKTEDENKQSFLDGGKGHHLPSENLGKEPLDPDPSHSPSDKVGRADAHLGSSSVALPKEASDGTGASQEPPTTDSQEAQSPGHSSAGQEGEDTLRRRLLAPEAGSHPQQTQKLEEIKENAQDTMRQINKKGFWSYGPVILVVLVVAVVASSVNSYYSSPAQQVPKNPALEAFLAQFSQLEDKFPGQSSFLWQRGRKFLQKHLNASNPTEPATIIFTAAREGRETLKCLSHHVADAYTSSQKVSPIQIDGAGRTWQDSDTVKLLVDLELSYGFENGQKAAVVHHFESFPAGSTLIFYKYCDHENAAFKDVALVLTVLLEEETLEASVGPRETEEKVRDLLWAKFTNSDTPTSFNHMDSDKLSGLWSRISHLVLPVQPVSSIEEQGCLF

SMILES	composite z-score [1]	z-score [2]	z-score [3]	z-score [4]	composite z-score [5]	z-score [6]	composite z-score [7]	composite z-score [8]	composite z-score [9]	composite z-score [10]
CC(C)C(O)C1C=CC2C(=O)NC(=O)C2N1Nc1ccc(Cl)cc1Cl (stereo not given)	0.119	0.376 (inactive)	-0.843 (inactive)	1.5 (inactive)	3.18	-0.805 (inactive)	0.112	-0.463	0.0316	-0.122
NCCCCCNC(=O)[C@@H]1C[C@@H]2C(=O)N[C@@H](Cc3ccccc3)C(=O)N2[C@@H]1c1ccc(O)cc1	1.31	-0.247 (inactive)	-0.448 (inactive)	-0.367 (inactive)	1.66	-0.811 (inactive)	-0.0717	0.923	0.452	0.0381
CN(C)CCCC[C@@H]1NC(=O)[C@@H]2C[C@H](C(=O)NCCCCCCN)[C@H](c3cccc(OCCO)c3)N2C1=O	1.53	-0.968 (inactive)	-4.9 (inactive)	-0.883 (inactive)	3.25	0.26 (inactive)	1.03	0.612	0.395	0.54
COC(=O)C(CC#Cc1ccc2c(c1)[C@]1(C(=O)N2)[C@H](c2ccc(OCCO)cc2)N2[C@H](c3ccccc3)[C@H](c3ccccc3)OC(=O)[C@H]2[C@@H]1C(=O)N1CCc2cc(OC)c(OC)cc2C1)C(=O)OC	1.57	2.12 (inactive)	1.74 (inactive)	5.14 (inactive)	3.34	0.49 (inactive)	0.365	-1.11	1.07	0.169
CCCCCCc1nc(-c2ccc(OC)nc2)cc2c1[Si](C(C)C)(C(C)C)O[C@H]2c1ccccc1	0.608	0.493 (inactive)	0.993 (inactive)	-0.226 (inactive)	-0.4	-0.995 (inactive)	-0.203	0.75	0.783	-0.0674
C=CC[C@]1(C(=O)NCCCOC)N=C(c2ccc(OCCCO)cc2)O[C@H]1c1ccccc1CN=[N+]=[N-]	1.13	-1.5 (inactive)	0.998 (inactive)	-1.71 (inactive)	3.15	-0.483 (inactive)	0.248	0.102	0.854	0.286
COCCOC(=O)N1C(=O)[C@@]2(c3cc(C#CCCO)ccc31)[C@H](C(N)=O)[C@H]1C(=O)O[C@H](c3ccccc3)[C@H](c3ccccc3)N1[C@@H]2c1ccc(O)cc1	-0.101	0.0223 (inactive)	-0.0181 (inactive)	-0.535 (inactive)	0.877	-0.844 (inactive)	-0.159	-0.248	-0.589	-0.202
CNS(=O)(=O)c1ccc(C)cc1	1.14	-2.29 (inactive)	-2.38 (inactive)	-0.719 (inactive)	0.283	2.55 (inactive)	-0.165	1.19	0.629	-0.101
CCCC=C(CCC)[C@@H](NC(=O)c1cccs1)c1ccc(C(F)(F)F)cc1	1.03	-0.522 (inactive)	-2.1 (inactive)	-0.851 (inactive)	0.109	-0.649 (inactive)	0.291	0.989	1.09	0.315
CN(C)CCCCCCNC(=O)[C@@H]1C[C@@H]2C(=O)N[C@@H](Cc3ccccc3)C(=O)N2[C@@H]1c1ccc(O)cc1	1.53	-0.18 (inactive)	-0.899 (inactive)	0.0891 (inactive)	2.84	-0.13 (inactive)	0.195	1.8	1.09	0.246
COC(=O)c1c(CC[C@@H](CO)NC(=O)NCCn2cc(C3(O)CCCC3)nn2)oc(C(C)=O)c1C(=O)OC	0.463	-0.539 (inactive)	-0.263 (inactive)	-0.0147 (inactive)	3.24	-0.918 (inactive)	-0.23	0.0587	-0.33	-0.0778
CC(C)CNC(=O)[C@@]1(Cc2ccccc2I)c2ccccc2C(=O)N(C2CCCCC2)[C@H]1c1ccc(CO)cc1	1.57	-1.32 (inactive)	-0.597 (inactive)	0.153 (inactive)	1.28	-0.518 (inactive)	0.164	-0.235	0.497	0.0066
CO[C@H]1O[C@H](CO)[C@@H](OC(=O)Nc2ccccc2)[C@H](OC(=O)Nc2ccccc2)[C@@H]1OC(=O)Nc1ccccc1	1.53	1.24 (inactive)	0.975 (inactive)	3.37 (inactive)	3.66	-0.0493 (inactive)	0.232	1.38	1.06	0.138
NC(=O)NCC#Cc1ccc2c(c1)[C@]1(C(=O)N2)[C@H](c2ccccc2OCCO)N2[C@H](c3ccccc3)[C@H](c3ccccc3)OC(=O)[C@H]2[C@@H]1C(=O)Nc1nc2ccccc2s1	1.24	1.99 (inactive)	1.61 (inactive)	3.78 (inactive)	2.49	1.15 (inactive)	-0.0416	0.288	0.773	-0.178
NC(=O)N1C(=O)C2C(C1=O)C1C=C(c3ccc(CO)cc3)C2C(c2cccs2)N1Cc1cccc(OC(F)(F)F)c1 (stereo not given)	-0.139	-1.7 (inactive)	-4.45 (inactive)	3.82 (inactive)	1.01	-0.528 (inactive)	0.181	-0.312	-0.146	0.0089
C=CC[C@]1(C(=O)NCc2ccccc2)N=C(c2ccc(OCCCO)cc2)O[C@H]1c1ccccc1N=[N+]=[N-]	1.22	-1.33 (inactive)	0.0342 (inactive)	0.511 (inactive)	3.24	0.73 (inactive)	0.17	0.0073	1.11	0.0968
O=C1N[C@@H](Cc2ccccc2)C(=O)N2[C@@H]1C[C@@H](C(=O)O)[C@H]2c1cccc(OCCO)c1	1.56	0.809 (inactive)	-0.66 (inactive)	-0.276 (inactive)	1.06	1.18 (inactive)	-0.0206	1.43	0.611	-0.071
CCOC(=O)C1=C[C@@H](C(C)(C)C)N(S(=O)(=O)c2ccc(C)cc2)[C@H]1c1ccc(F)cc1	1.5	0.518 (inactive)	1.95 (inactive)	1.92 (inactive)	3.07	-1.02 (inactive)	-0.0341	0.989	1.07	-0.0004
C=CC(=C)[C@H]1Oc2ccccc2S(=O)(=O)N2CCC[C@@H]12	-1.3	-0.946 (inactive)	-2.71 (inactive)	-0.601 (inactive)	-0.562	-0.504 (inactive)	0.0189	0.518	-0.406	-0.152
C=CCOC(=O)[C@H]1[C@@H]2C(=O)O[C@@H](c3ccccc3)[C@@H](c3ccccc3)N2[C@@H](c2ccc(OCCOC(=O)[C@@H]3C[C@@H]4C(=O)N[C@@H](CCCCNC(C)=O)C(=O)N4[C@@H]3c3ccc(O)cc3)cc2)[C@]12C(=O)Nc1ccccc12	1.54	1.7 (inactive)	-0.133 (inactive)	3.53 (inactive)	2.6	-0.264 (inactive)	0.0025	1.14	1.08	-0.0625
O=C1NC(=O)C2C1C=CC(C(O)c1cccs1)N2Nc1ccc(Cl)cc1Cl (stereo not given)	0.407	1.01 (inactive)	0.186 (inactive)	1.74 (inactive)	2.37	-0.0056 (inactive)	-0.0333	-0.394	-0.23	-0.0476
COC(=O)[C@@]1(Cc2ccc(OC)cc2)[C@H]2c3cc(C(=O)N4CCCC4)n(Cc4ccc(O)c(OC)c4)c3C[C@H]2CN1C(=O)c1ccccc1	-0.356	0.972 (inactive)	1.19 (inactive)	1.18 (inactive)	3.39	-0.456 (inactive)	0.531	-0.194	0.6	0.805
CCC(CC)C(O)C1C=CC2C(=O)NC(=O)C2N1Nc1ccc(Cl)cc1Cl (stereo not given)	1.4	0.446 (inactive)	-5.81 (inactive)	1.34 (inactive)	3.13	-1.57 (inactive)	-0.0306	-0.284	1.01	-0.0352
CN(C)CCCCCCNC(=O)[C@H]1C[C@H]2C(=O)N[C@@H](CCCCN)C(=O)N2[C@H]1c1cccc(OCCO)c1	1.56	-0.871 (inactive)	-9.2 (active)	-0.622 (inactive)	4.65	-0.15 (inactive)	1.76	2.06	1.01	1.12
C=C(CCCC)C(=O)CC[C@@H](OC(=O)c1ccccc1-c1ccccc1C(=O)O)c1ccc(OCCO)cc1	1.53	-0.848 (inactive)	-1.57 (inactive)	-1.2 (inactive)	0.259	0.502 (inactive)	-0.0272	0.931	0.462	-0.0767
COC(=O)[C@]1(CCC(=O)OC(C)(C)C)N=C(c2ccc(OCCCO)cc2)O[C@@H]1c1ccccc1CN=[N+]=[N-]	1.52	0.339 (inactive)	0.419 (inactive)	15.2 (active)	2.07	-0.511 (inactive)	0.271	-0.146	0.51	0.124
C=C(CCCC)/C(=C/C[C@@H](OC(C)=O)c1ccc(OCCO)cc1)c1cnc2ccccc2c1	1.56	0.273 (inactive)	-1.44 (inactive)	-0.245 (inactive)	2.01	0.796 (inactive)	-0.132	0.542	0.857	0.0507
CC(C)C[C@@H]1NC(=O)[C@@H]2C[C@H](C(=O)O)[C@H](c3cccc(OCCO)c3)N2C1=O	0.64	-0.19 (inactive)	-0.734 (inactive)	-0.56 (inactive)	1.89	1.06 (inactive)	-0.173	-0.0135	-0.155	-0.229
C=CCNC(=O)[C@H]1[C@@H]2C(=O)O[C@@H](c3ccccc3)[C@@H](c3ccccc3)N2[C@@H](c2ccccc2OCCO)[C@]12C(=O)Nc1ccc(C#CCC(C(=O)OC)C(=O)OC)cc12	1.32	1.93 (inactive)	2 (inactive)	5.92 (inactive)	3.25	0.587 (inactive)	0.65	0.897	1.05	0.486
